The full data set covers some 7,900 targets. This sample favours those with a hit. About 0.6% of all pairs of compound and target were hits. Unmarked numbers belong to inactive results.
Tests used:
Assay in all cases: log2 fold change, soluble protein after heating vs DMSO (PISA); higher = thermal stabilisation; K562 cells, 10 uM, 30 min; active = over 0.2 and 3.5 SD of the protein, either way, in both replicates (recomputed)
IRAK-1-4 Inhibitor I = compound: C1COCCN1CCN2C3=CC=CC=C3N=C2NC(=O)C4=CC(=CC=C4)[N+](=O)[O-] [IRAK-1-4 Inhibitor I]
Outline: (§1)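 Values are thermal stability changes relative to control samples and are taken from duplicates. They are stated as log2 fold changes. Before quantification by TMTpro 16plex LC-MS/MS with equalised channel sums, K562 cells at 2×10^6 cells/mL were treated with 10 μM compound for 30 min, heated in aliquots for 3 min across 48°C-58°C, pooled, extracted in PBS with 0.5% NP-40 at 4°C, and centrifuged at 21,000xg for 90 min to give the soluble supernatant.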

ibrutinib = compound: C=CC(=O)N1CCC[C@@H](n2nc(-c3ccc(Oc4ccccc4)cc3)c3c(N)ncnc32)C1 [ibrutinib]
Outline: as §1

[1] = compound: CC(=O)c1cnc2ccc(-c3cc(Cl)c(O)c(Cl)c3)nc2c1N[C@H]1CC[C@H](CN(C)C)CC1
Outline: as §1

ralimetinib = compound: CC(C)(C)Cn1c(N)nc2ccc(-c3[nH]c(C(C)(C)C)nc3-c3ccc(F)cc3)nc21 [ralimetinib]
Outline: as §1

[2] = compound: CC(C)(O)CC(=O)NCCn1ccc2ncnc(Nc3ccc(Oc4cccc(C(F)(F)F)c4)c(Cl)c3)c21
Outline: as §1

[3] = compound: CC(C)C1=C2N=C(C=C(N2N=C1)NCC3=CC=CC=C3)NCCCCCCN
Outline: as §1

[4] = compound: CC(C)C[C@@H](C=O)NC(=O)[C@H](CC(C)C)NC(=O)[C@H](CC(C)C)NC(=O)OCc1ccccc1
Outline: as §1

pinometostat = compound: CC(C)N(C[C@H]1O[C@@H](n2cnc3c(N)ncnc32)[C@H](O)[C@@H]1O)[C@H]1C[C@@H](CCc2nc3cc(C(C)(C)C)ccc3[nH]2)C1 [pinometostat]
Outline: as §1

[5] = compound: CC1=C(C(CC(=O)N1)C2=CC=C(C=C2)C(F)(F)F)C(=O)NC3=C(C=C4C(=C3)C=NN4)F
Outline: as §1

[6] = compound: CC1=C(C2=C(C=C1)C(=O)C3=CC=CC=C3N2CCCN)C
Outline: as §1

[7] = compound: CC1=C(C=C(C=C1)NC(=O)C2=CC(=CC=C2)C(C)(C)C#N)NC3=CC4=C(C=C3)N=CN(C4=O)C
Outline: as §1

[8] = compound: CC1=C(C=C(C=C1)NC(=O)C2=CC(=CC=C2)N(C)C)NC(=O)C3=CC=C(C=C3)O
Outline: as §1

[9] = compound: CC1=CC=C(C=C1)SC2=C3C=C(SC3=CN=C2)C(=O)N
Outline: as §1

[10] = compound: CC1=NC(=CC=C1)C2=C(N=C(N2)C(C)(C)C)C3=CC4=NC=CN=C4C=C3
Outline: as §1

Nexturastat A = compound: CCCCN(Cc1ccc(C(=O)NO)cc1)C(=O)Nc1ccccc1 [Nexturastat A]
Outline: as §1

vemurafenib = compound: CCCS(=O)(=O)Nc1ccc(F)c(C(=O)c2c[nH]c3ncc(-c4ccc(Cl)cc4)cc23)c1F [vemurafenib]
Outline: as §1

[11] = compound: CCCS(=O)(=O)Nc1ccc(F)c(C(=O)c2c[nH]c3ncc(Cl)cc23)c1F
Outline: as §1

[12] = compound: CCCc1cc(C)[nH]c(=O)c1CNC(=O)c1cc(-c2ccnc(N3CCN(C)CC3)c2)cc2c1cnn2C(C)C
Outline: as §1

givinostat = compound: CCN(CC)Cc1ccc2cc(COC(=O)Nc3ccc(C(=O)NO)cc3)ccc2c1 [givinostat]
Outline: as §1

barasertib = compound: CCN(CCCOc1ccc2c(Nc3cc(CC(=O)Nc4cccc(F)c4)[nH]n3)ncnc2c1)CCOP(=O)(O)O [barasertib]
Outline: as §1

Sequence of UniProt Q96JG6 (Q96JG6 whole entry, looked up): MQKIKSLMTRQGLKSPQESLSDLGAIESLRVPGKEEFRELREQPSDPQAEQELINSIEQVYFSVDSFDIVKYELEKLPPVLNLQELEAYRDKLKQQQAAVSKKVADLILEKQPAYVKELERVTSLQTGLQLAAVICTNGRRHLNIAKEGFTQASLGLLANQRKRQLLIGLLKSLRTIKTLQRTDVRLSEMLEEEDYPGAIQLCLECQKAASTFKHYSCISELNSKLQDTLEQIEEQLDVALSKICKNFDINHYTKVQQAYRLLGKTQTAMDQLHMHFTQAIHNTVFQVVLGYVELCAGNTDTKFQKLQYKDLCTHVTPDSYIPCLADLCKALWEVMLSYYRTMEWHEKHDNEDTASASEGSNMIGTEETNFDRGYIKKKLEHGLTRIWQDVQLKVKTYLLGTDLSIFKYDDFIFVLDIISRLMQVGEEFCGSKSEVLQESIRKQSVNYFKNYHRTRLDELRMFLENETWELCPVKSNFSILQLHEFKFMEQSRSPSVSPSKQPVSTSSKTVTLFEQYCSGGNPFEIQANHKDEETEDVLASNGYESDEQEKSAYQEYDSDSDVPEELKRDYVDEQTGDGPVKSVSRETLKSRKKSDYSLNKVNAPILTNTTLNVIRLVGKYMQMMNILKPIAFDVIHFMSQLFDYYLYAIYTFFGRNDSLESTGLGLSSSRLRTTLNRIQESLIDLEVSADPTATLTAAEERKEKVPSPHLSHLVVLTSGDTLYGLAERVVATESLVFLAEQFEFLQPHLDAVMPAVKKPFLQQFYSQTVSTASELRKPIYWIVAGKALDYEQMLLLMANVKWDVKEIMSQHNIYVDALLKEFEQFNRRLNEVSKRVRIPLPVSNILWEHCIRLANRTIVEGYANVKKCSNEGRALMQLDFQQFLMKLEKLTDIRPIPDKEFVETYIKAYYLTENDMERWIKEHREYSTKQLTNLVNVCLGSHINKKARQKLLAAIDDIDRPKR
Sequence of UniProt Q15388 (Q15388 whole entry, looked up): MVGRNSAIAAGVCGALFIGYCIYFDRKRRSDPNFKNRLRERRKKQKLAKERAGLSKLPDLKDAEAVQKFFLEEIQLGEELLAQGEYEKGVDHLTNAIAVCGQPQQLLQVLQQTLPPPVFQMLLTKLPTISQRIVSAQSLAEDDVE
Sequence of UniProt Q15642 (Q15642 whole entry, looked up): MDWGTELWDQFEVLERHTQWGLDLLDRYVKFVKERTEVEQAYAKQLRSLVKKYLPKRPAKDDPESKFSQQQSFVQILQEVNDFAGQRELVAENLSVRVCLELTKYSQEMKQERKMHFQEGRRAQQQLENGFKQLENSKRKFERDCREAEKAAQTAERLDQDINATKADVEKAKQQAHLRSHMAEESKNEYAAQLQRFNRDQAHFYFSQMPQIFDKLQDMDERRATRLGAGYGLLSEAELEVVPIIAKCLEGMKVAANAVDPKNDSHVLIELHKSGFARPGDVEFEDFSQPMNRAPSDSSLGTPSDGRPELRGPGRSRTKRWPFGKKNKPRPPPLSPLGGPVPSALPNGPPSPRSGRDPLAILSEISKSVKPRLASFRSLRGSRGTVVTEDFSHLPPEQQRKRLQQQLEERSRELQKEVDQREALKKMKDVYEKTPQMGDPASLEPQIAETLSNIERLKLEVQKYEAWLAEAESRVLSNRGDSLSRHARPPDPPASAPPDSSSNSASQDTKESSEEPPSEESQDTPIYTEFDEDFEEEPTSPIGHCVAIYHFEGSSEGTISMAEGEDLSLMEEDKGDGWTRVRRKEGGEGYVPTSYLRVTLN
Sequence of UniProt P11388 (P11388 whole entry, looked up): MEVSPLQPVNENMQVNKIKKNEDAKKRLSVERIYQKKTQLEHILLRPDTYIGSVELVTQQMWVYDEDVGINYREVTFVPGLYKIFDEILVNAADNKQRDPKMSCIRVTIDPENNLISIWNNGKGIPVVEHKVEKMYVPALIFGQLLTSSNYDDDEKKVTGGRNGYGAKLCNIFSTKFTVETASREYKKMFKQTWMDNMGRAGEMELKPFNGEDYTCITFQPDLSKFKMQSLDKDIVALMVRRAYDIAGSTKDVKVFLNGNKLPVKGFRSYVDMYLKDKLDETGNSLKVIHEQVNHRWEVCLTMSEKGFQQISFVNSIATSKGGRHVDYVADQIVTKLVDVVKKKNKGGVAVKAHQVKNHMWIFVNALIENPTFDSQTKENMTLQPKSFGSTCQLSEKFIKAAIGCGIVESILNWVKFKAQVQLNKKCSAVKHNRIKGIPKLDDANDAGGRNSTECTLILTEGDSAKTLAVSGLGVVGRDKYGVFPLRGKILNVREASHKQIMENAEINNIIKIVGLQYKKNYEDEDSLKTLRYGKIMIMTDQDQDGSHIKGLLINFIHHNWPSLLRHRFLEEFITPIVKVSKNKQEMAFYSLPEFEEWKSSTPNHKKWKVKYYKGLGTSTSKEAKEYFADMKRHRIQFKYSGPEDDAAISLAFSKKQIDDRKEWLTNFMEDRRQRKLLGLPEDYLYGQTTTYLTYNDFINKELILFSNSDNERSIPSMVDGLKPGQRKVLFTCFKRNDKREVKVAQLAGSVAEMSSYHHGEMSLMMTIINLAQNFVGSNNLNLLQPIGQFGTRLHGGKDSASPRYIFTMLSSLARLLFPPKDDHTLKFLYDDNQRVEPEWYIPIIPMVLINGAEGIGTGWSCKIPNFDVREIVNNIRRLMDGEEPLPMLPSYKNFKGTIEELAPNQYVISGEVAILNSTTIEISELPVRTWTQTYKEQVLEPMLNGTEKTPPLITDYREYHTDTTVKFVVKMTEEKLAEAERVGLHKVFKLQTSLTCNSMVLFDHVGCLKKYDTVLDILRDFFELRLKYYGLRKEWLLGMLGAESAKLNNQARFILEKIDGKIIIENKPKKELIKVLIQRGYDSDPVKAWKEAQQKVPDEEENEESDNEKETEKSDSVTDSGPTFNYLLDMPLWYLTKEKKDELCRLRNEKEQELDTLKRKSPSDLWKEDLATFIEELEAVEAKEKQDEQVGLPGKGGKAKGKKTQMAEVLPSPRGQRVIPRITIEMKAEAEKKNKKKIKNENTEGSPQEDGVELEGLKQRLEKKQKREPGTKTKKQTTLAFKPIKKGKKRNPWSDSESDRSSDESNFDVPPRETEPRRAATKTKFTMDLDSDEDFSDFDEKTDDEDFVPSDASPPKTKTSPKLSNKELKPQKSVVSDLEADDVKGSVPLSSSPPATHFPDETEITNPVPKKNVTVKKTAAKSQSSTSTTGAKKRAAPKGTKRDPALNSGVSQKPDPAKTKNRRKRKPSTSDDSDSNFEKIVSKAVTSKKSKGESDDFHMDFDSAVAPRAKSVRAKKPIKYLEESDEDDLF
Sequence of UniProt Q8WVY7 (Q8WVY7 whole entry, looked up): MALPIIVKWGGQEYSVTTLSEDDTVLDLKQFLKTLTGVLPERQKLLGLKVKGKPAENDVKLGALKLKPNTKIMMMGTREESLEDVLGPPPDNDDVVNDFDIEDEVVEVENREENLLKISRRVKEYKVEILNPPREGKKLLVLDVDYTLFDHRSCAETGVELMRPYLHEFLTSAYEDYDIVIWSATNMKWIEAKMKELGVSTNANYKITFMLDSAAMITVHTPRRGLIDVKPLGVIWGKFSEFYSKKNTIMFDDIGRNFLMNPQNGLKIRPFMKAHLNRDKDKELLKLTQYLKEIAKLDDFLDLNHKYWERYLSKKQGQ
Sequence of UniProt P68366 (P68366 whole entry, looked up): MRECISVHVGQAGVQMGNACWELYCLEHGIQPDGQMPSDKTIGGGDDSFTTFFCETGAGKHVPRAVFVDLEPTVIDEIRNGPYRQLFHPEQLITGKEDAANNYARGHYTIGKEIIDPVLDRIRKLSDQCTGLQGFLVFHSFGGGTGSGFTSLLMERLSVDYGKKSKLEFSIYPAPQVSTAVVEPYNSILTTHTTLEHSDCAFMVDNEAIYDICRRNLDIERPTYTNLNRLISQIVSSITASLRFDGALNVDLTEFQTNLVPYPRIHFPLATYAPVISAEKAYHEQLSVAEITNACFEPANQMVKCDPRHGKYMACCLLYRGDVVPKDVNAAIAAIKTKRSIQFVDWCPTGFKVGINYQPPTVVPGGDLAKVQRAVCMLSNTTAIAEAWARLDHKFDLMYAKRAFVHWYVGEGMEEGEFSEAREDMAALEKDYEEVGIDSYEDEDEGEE
Sequence of UniProt Q9NQH7 (Q9NQH7 whole entry, looked up): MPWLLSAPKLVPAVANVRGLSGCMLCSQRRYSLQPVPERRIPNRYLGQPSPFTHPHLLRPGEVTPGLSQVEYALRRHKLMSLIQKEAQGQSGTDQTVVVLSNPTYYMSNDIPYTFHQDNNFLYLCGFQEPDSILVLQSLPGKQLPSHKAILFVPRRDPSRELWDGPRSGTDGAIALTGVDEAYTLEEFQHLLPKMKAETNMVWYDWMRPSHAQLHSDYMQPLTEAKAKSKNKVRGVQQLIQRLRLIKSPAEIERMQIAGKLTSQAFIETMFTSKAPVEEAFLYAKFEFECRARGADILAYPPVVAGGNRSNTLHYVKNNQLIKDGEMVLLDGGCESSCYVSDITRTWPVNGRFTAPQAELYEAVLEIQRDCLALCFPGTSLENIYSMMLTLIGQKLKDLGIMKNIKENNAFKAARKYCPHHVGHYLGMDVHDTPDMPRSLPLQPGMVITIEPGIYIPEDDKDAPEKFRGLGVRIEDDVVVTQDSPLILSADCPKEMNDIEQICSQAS
Sequence of UniProt Q9NZ09 (Q9NZ09 whole entry, looked up): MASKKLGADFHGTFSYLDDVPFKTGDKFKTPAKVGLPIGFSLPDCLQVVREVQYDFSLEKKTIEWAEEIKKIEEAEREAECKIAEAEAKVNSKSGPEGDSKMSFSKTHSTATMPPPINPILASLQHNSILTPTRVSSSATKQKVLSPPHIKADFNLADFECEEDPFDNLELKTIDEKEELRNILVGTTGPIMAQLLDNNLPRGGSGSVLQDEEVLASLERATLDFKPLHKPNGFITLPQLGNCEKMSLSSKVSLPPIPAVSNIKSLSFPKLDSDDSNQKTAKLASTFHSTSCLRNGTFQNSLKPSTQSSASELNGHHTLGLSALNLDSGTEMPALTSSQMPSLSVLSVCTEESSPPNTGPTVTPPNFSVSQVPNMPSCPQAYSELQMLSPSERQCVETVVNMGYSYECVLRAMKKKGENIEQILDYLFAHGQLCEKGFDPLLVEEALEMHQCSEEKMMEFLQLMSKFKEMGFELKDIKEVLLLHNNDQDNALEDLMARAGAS

| Target | log2 fold change (IRAK-1-4 Inhibitor I) | log2 fold change (ibrutinib) | log2 fold change [1] | log2 fold change (ralimetinib) | log2 fold change [2] | log2 fold change [3] | log2 fold change [4] | log2 fold change (pinometostat) | log2 fold change [5] | log2 fold change [6] | log2 fold change [7] | log2 fold change [8] | log2 fold change [9] | log2 fold change [10] | log2 fold change (Nexturastat A) | log2 fold change (vemurafenib) | log2 fold change [11] | log2 fold change [12] | log2 fold change (givinostat) | log2 fold change (barasertib) |
| --- | --- | --- | --- | --- | --- | --- | --- | --- | --- | --- | --- | --- | --- | --- | --- | --- | --- | --- | --- | --- |
| XPNPEP1 isoform 3 (UniProt Q9NQW7) | 0.07 | -0.002 | -0.011 | -0.03 | -0.016 | -0.135 | -0.073 | -0.006 | -0.014 | 0.045 | 0.014 | -0.024 | 0.023 | 0.036 | -0.014 | 0 | 0.021 | -0.01 | 0.042 | 0.016 |
| TRIM28 (UniProt Q13263) | -0.008 | -0.033 | 0.052 | -0.003 | -0.035 | -0.087 | 0.018 | -0.056 | -0.002 | -0.152 | 0.013 | -0.049 | 0.013 | 0.041 | -0.059 | 0.078 | 0.075 | 0.012 | 0.039 | 0.04 |
| UTP4 (UniProt Q969X6) | 0.003 | 0.002 | 0.02 | -0.07 | 0.045 | 0.233 (active) | -0.014 | -0.017 | -0.019 | 0.343 (active) | -0.036 | 0.029 | 0.009 | -0.007 | -0.06 | -0.028 | -0.021 | -0.019 | -0.033 | -0.005 |
| TUBA4A (UniProt P68366) | 0.039 | 0.01 | 0.001 | -0.044 | -0.032 | 0 | 0.016 | -0.039 | -0.014 | 0.011 | 0.005 | 0.004 | 0.061 | 0.04 | -0.03 | 0.005 | 0.068 | -0.004 | 0.014 | -0.002 |
| TOP2A isoform 4 (UniProt P11388) | -0.145 | 0.116 | 0.154 | 0.324 | 0 | -0.125 | 0.261 | 0.533 | 0.041 | -0.968 (active) | 0.081 | -0.006 | -0.083 | -0.094 | 0.234 | -0.213 | 0.042 | 0.182 | 0.207 | -0.054 |
| XPNPEP3 (UniProt Q9NQH7) | 0.061 | 0.044 | 0.019 | -0.013 | 0.021 | -0.002 | -0.018 | -0.015 | -0.003 | -0.028 | -0.045 | 0.024 | 0.005 | 0.017 | -0.08 | 0.011 | -0.012 | 0.013 | -0.218 | -0.016 |
| VPS50 (UniProt Q96JG6) | -0.046 | -0.009 | -0.003 | 0.12 | -0.138 | -0.099 | 0.053 | -0.014 | 0.025 | 0.023 | -0.007 | -0.076 | 0.054 | 0.054 | -0.052 | 0.077 | 0.066 | 0.09 | 0.014 | 0.059 |
| TRIP10 isoform 2 (UniProt Q15642) | 0.09 | -0.032 | -0.078 | 0.143 | 0.004 | 0.204 | -0.118 | -0.027 | 0.118 | -0.01 | -0.068 | -0.04 | 0.019 | 0.046 | 0.12 | 0.026 | 0.177 | 0.004 | 0.01 | 0.011 |
| UBLCP1 (UniProt Q8WVY7) | -0.029 | -0.072 | -0.057 | -0.104 | -0.061 | -0.027 | 0.191 | 0.017 | -0.023 | -0.155 | -0.011 | -0.078 | -0.03 | 0.03 | 0.025 | 0.076 | 0.093 | -0.006 | 0.122 | 0.057 |
| WDR7 (UniProt Q9Y4E6) | -0.112 | -0.027 | -0.078 | 0.067 | -0.141 | -0.429 (active) | 0.1 | 0.062 | 0.029 | 0.122 | -0.029 | -0.008 | -0.016 | -0.025 | -0.216 | 0.091 | 0.083 | 0.202 | 0.067 | 0.03 |
| UBAP1 isoform 4 (UniProt Q9NZ09) | -0.058 | 0.07 | -0.001 | -0.024 | -0.044 | -0.087 | 0.107 | 0.018 | 0.184 | -0.112 | 0.082 | -0.002 | 0.135 | -0.015 | -0.049 | 0.005 | 0.159 | 0.018 | 0.13 | 0.033 |
| TMEM214 (UniProt Q6NUQ4) | -0.076 | -0.063 | 0.028 | -0.03 | 0.019 | 0.066 | 0.044 | 0.073 | 0.014 | 0.074 | -0.038 | -0.054 | 0.023 | 0.007 | 0.062 | 0.046 | 0.065 | 0 | 0.021 | -0.03 |
| XPO6 (UniProt Q96QU8) | -0.131 | 0.246 | -0.038 | 0.083 | 0.434 (active) | -0.189 | -0.023 | 0.646 (active) | -0.08 | 0.067 | 0.008 | -0.221 | 0.041 | -0.369 | 0.767 (active) | 0.082 | 0.13 | 0.028 | 0.068 | -0.003 |
| TOMM20 (UniProt Q15388) | 0.006 | 0 | 0.003 | -0.017 | 0.118 | -0.343 (active) | 0.047 | 0.022 | -0.021 | 0.018 | 0.058 | 0.044 | 0.04 | -0.019 | 0.019 | -0.024 | 0.092 | 0.026 | 0.011 | 0.021 |
| TRIP10 (UniProt Q15642) | 0.007 | 0.002 | 0.009 | 0.001 | 0 | -0.022 | 0.007 | -0.007 | -0.009 | -0.02 | 0.003 | -0.026 | -0.009 | -0.045 | 0.139 | 0.08 | 0.026 | -0.012 | -0.058 | 0.015 |

— the supplement of paper PMC10849652
